Screening data as filed in PubChem.
Only some compounds are listed: those with a hit (about 3.1% of all), similar ones and a draw of the others.
Pin1 inhibitor: inhibitors of human Pin1; Q13526; Pin1 FP peptide displacement, HiFluor488, 10 min; Potency, µM (top dose mostly 115 µM), without a hit: top-dose activity, negative = inhibition, hits mostly inhibitors; 390,000 compounds, 0.009% hits; active = well fitted inhibition curve with a large enough effect in the polarisation, with a control signal flat, not every such curve was filed as active; inconclusive = small, poorly fitted or top-dose-only effect, or effect the other way, or a change in a side signal; inactive = no such curve, though single readings can be large or run the other way; the % refers to the polarisation; note: % is set by controls: 0 for no effect and ±100 for the full control effect
Target sequence (Q13526 whole entry, looked up): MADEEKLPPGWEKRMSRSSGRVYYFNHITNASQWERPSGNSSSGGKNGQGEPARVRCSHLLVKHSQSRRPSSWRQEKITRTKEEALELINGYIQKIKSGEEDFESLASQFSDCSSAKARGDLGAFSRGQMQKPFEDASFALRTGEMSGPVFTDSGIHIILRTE
PLK1 PBD block: PLK1 (human) polo-box domain binding inhibition; P53350; Plk1 PBD binding of FITC phosphopeptide, fluorescence polarization; Potency, µM, for the others: max response, negative = inhibition, most hits filed as inhibitors; 360,000 compounds, 2.8% hits; AID 720504; note: series mostly up to about 57 µM; % is set by controls: 0 for no effect and ±100 for the full control effect; nearly all actives have a fitted effect of over 65% in size
TDP1 inh: TDP1 (human) enzyme inhibition; recombinant TDP1, AlphaScreen DNA substrate cleavage; Q9NUW8; 350,000 compounds, 0.28% hits; AID 485290; Potency, µM (highest dose often 130 µM), for the others: top-dose activity change, negative = inhibition, most hits filed as inhibitors; note: % is set by controls: 0 for no effect and ±100 for the full control effect; nearly all actives have a fitted effect of over 40% in size
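Compounds were preincubated with Tdp1 (1 nM final) for 15 min at room temperature before substrate (15 nM final) started a 5 min reaction; beads (10 ug/ml final) were then added for 10 min before AlphaScreen detection.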
VDR inh: inhibitors of human vitamin D receptor. P11473. VDR-SRC2-3 peptide fluorescence polarization, 2 h. Potency, µM, inactives show max response, negative = inhibition, usual class: inhibitors. 400,000 compounds, 0.93% hits; note: % is set by controls: 0 for no effect and ±100 for the full control effect
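After 23 nl compound addition and a short centrifugation, plates sat for 2 hours at ambient temperature; polarization of fluorescence then indicated loss of VDR binding to peptide SRC2-3.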
Tb PFK inh-1: inhibitors of T. brucei phosphofructokinase | O15648 | T. brucei PFK, ADP-Glo luminescence | Potency, µM (titrated, usually from 57.5 µM), without a hit: at the top dose activity, negative = inhibition, most hits filed as inhibitors | 330,000 compounds, 0.17% hits;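 note: 0% = uninhibited 1x PFK enzyme wells and -100% = no-enzyme wells; nearly all actives have a fitted effect of over 60% in size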
Target sequence (O15648 whole entry, looked up): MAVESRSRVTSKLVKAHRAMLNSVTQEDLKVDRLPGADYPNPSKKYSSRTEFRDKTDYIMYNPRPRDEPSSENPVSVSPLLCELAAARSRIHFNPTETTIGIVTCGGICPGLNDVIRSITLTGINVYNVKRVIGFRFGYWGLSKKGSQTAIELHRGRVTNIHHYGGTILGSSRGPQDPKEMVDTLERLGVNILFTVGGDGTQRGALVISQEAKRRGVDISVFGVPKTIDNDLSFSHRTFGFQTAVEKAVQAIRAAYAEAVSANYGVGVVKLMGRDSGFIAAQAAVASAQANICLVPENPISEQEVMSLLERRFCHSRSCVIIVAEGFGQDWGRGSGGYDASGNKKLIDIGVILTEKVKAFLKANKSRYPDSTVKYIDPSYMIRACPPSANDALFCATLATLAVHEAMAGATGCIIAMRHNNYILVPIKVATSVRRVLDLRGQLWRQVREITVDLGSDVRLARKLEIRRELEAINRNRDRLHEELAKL
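PFK 1.25 nM, F6P 0.5 mM, ATP 0.1 mM, 0.1 M TEA pH 8.0, 5 mM MgCl2, 0.01% Tween20, 0.1% BSA; 45 min RT. ADP-Glo readout. qHTS titration up to 57 uM; curves fitted, compounds curve-classed.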
S-ASM inh: inhibitors of human secretory acid sphingomyelinase; placental ASM, HMU-PC fluorogenic substrate, 60 min; Potency, µM (series often up to 57.5 µM), for the others: top-dose activity change, negative = inhibition, usual class: inhibitors; 340,000 compounds, 0.006% hits; AID 504937
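Fluorogenic HMU-PC substrate (9 uM final) is turned over by placental ASM in 60 min at 37 C after a 10 min compound preincubation. Reaction ended by alkaline stop (pH 10), with fluorescence read at 386/447 nm.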
Tb PFK KinaseGlo: inhibits T. brucei PFK measured by ATP depletion; shares compounds with Tb PFK inh-1; Tb PFK enzyme, ATP depletion, Kinase-Glo Plus luminescence; Potency, µM (titrated, usually from 57.5 µM), for inactives: at the top dose inhibition; 1,100 compounds, 47% hits; calls by dose curve; note: nearly all actives have a fitted effect of over 60% in size
Tb PFK inh-2: validation of T. brucei phosphofructokinase inhibitors. Potency, µM (series often up to 57.5 µM), for inactives: at the highest dose activity change, negative = inhibition, actives largely listed as inhibitors. 1,100 compounds, 41% hits. shares compounds with Tb PFK inh-1. purified T. brucei PFK, ADP-Glo luminescence, 45 min;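 note: plate controls were full PFK enzyme control for no effect and no enzyme control for full effect; nearly all actives have a fitted effect of over 60% in size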
* marks the source's active call; other numbers are inactive results; ? = inconclusive; / = no result shown; [ ] = another dose, or the depositor's remark. Unless noted, calls come from the whole dose curve; as a rule, active = well fitted curve in the direction sought with a large enough effect; inconclusive = small, poorly fitted or top-dose-only effect, or another doubt; inactive = no such curve, though single readings can be large; an effect the other way counts as inactive or inconclusive. Potency is the fitted concentration of half-maximal effect.

SMILES	Pin1 inhibitor	PLK1 PBD block	TDP1 inh	VDR inh	Tb PFK inh-1	S-ASM inh	Tb PFK KinaseGlo	Tb PFK inh-2
CCN(CC)Cc1cc(Nc2ccnc3cc(Cl)ccc23)ccc1O	1%	-8%	16%[21 µM]	8%	-13%	-14%	/	/
COc1ccc(N2CC(C(=O)NCc3ccco3)CC2=O)cc1 (centres undefined)	?	-14%	-4%	16%	0%	0%	/	/
Cc1c(NC(=O)c2ccc(Cl)c([N+](=O)[O-])c2)cccc1-n1cnnn1	-7%	-3%	0%	3%	?	-3%	?	?
NC(=S)c1cn(C2OC(CO)C(O)C2O)c2ncnc(N)c12 (centres undefined)	-3%	27µM*	3%	?	?	10%	?	-14%
COc1cc(C(=S)N2CCN(c3ccccc3Cl)CC2)cc(O)c1O	?	17µM*	0%	?	?	-11%	?	?
O=C1CN=C(c2ccccc2Cl)c2cc(Cl)ccc2N1Cc1cccc(Cl)c1	?	/	-1%	17%	/	/	/	/
NC(=O)c1cccn1Cc1cccc(Cl)c1	0%	-5%	7%	12%	?	8%	?	?
O=[N+]([O-])c1ccc(CNc2ccc(Cl)cc2)s1	-9%	-3%	11%	-8%	27µM*	-4%	12µM*	27µM*
COc1ccc2c(c1)CCc1c(C(=O)Nc3c(C)nn(Cc4ccccc4C)c3C)noc1-2	41%	/	5%	-1%	/	/	/	/
CC[C@H](Oc1ccc(Cl)cc1)C(=O)OC1C[C@H]2CC[C@@H](C1)N2C (some centres undefined)	/	/	9%[56.1 µM]	-2%	/	/	/	/
N#Cc1ccc2ccn(CC(=O)NCc3ccccc3)c2c1	18%	-5%	-2%	-5%	?	2%	?	21µM*
NCCc1ccc(O)c(O)c1	9%	-11%	/	-1%	?	0%	?	-20%
Oc1ccc(/C=N/N=C/c2ccc(O)c(O)c2)cc1O	0%	-16%	/	-7%	2.7µM*	4%	?	?
CCCCOC(=O)c1ccccc1N	-2%	-6%	14%	4%	/	41%	/	/
C[C@@]12CC[C@H]3[C@@H](CC[C@@H]4C[C@H]5S[C@H]5C[C@]43C)[C@H]1CC[C@H]2O	/	/	4%[21 µM]	?	/	/	/	/
COc1cccc(C(=O)C2CCCN(Cc3ccc(F)cc3)C2)c1 (centres undefined)	-9%	-11%	/	-3%	-2%	2%	/	/
CN1CCCCC1c1cccnc1 (centres undefined)	/	/	16%	1%	/	/	/	/
NCCc1ccc(S(N)(=O)=O)cc1	-1%	-8%	3%	-1%	-2%	4%	/	/
Cn1cccc1C(=O)OCC(=O)NCc1cccs1	2%	0%	1%	?	-4%	-1%	/	/
Cc1ccc2cc3c(ccc4ccccc43)c3c2c1CC3	/	/	-1%	-2%	/	/	/	/
CCCCCC1C(=O)O[C@H](C)[C@@H](NC(=O)c2cccc(NC=O)c2O)C(=O)OC(C)C1OC(=O)CC(C)C (some centres undefined)	/	/	14%[56.1 µM]	-3%	/	/	/	/
O=C(Nc1ccccc1)N1CC2(CCN(C(=O)Oc3ccccc3)CC2)C1	/	/	/	5%	/	/	/	/
c1ccc(P(c2ccccc2)c2ccccc2)cc1	/	/	18%	/	/	/	/	/
CCC1(CC)CCNC1=O	/	/	7%	12%	/	/	/	/
NS(=O)(=O)c1ccc(NC(=S)NCc2ccc(Cl)cc2)cc1	-1%	11µM*	1%	?	12µM*	-2%	2.7µM*	5.4µM*
SMILES	Pin1 inhibitor	PLK1 PBD block	TDP1 inh	VDR inh	Tb PFK inh-1	S-ASM inh	Tb PFK KinaseGlo	Tb PFK inh-2
NC(=O)CN1CCCC1=O	-11%	-12%	9%[56.1 µM]	7%	-4%	-4%	/	/
Cc1nn(C(C)(C)C)c(C)c1/C=N/OC(=O)Nc1ccc(Cl)cc1	?	-15%	-5%	10%	1%	-18%	/	/
NCC#Cc1ccccc1	/	/	5%[56.1 µM]	/	/	/	/	/
CCNCC	/	/	4%	/	/	/	/	/
Nc1ncccc1OCc1ccc(Cl)c(Cl)c1	2%	-2%	7%	5%	13µM*	1%	5.4µM*	17µM*
Nc1ncnc2c1ccn2[C@@H]1O[C@H](CO)[C@@H](O)[C@H]1O	0%	1%	4%	12%	/	-4%	/	/
Cc1cc(NS(=O)(=O)c2ccc(NC(=O)COc3ccc(Cl)cc3Cl)cc2)no1	2%	-4%	4%	-6%	2.7µM*	/	1.5µM*	1.7µM*
O=C(Nc1ccc(Cl)c(Cl)c1)O/N=C/c1ccncc1	6%	?	2%	7%	8.5µM*	/	?	?
CCOc1ccc(N2CC(c3nc4ccccc4n3CCC3CCCCC3)CC2=O)cc1 (centres undefined)	?	/	5%	13%	/	/	/	/
Cc1cc(N(C)C)ccc1[N+](=O)[O-]	4%	-1%	5%	-4%	?	-2%	?	30µM*
CC(NC(=O)CCl)c1ccc(Cl)c(Cl)c1 (centres undefined)	0%	-16%	6%	-14%	19µM*	3%	21µM*	24µM*
O=C(C(=O)N1CCOCC1)c1cn(CC(=O)N2CCc3ccccc3C2)c2ccccc12	-1%	-15%	0%	0%	?	3%	?	?
O=C(NC1CCCCCC1)c1ccc[nH]c1=S	0%	-7%	5%	?	-17%	1%	/	/
COc1cc(CC(=O)Nc2nc(-c3ccccc3)c(C(C)=O)s2)cc(OC)c1OC	2%	3%	7%	14%	?	-1%	?	?
Cn1cc(C=C(C#N)C#N)c2ccccc21	?	16%	-3%	-26%	1%	-3%	/	/
